We go through 28 compounds from PubChem BioAssay AID485313 (National Center for Advancing Translational Sciences (NCATS), 2010).

About 7,600 (2.4%) of roughly 320,000 compounds were called active. Where a call stands in place of a potency, no number is given. Inconclusive results (about 3%) are left out. Calls come from the whole dose curve; as a rule, active = well fitted activation curve with a large enough effect; inconclusive = small, poorly fitted or top-dose-only effect; inactive = no such curve, though single readings can be large or run the other way. Only a selection was taken, and actives are over-represented in it overall.
Potency is the fitted concentration of half-maximal effect.

A short description of the test: qHTS Assay for NPC1 Promoter Activators.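 For activation: reporter is driven by a mutant NPC1 promoter.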 Note: nearly all actives have a fitted effect of over 60% in size. Conditions: Huh7 NPC1 promoter luciferase reporter, 24 h; series mostly up to 9.22 µM. In a few lines:
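Huh7 reporter cells (NPC1 promoter driving luciferase) are dosed with compound for 24 h at 37 °C, 5% CO2; luciferase detection reagent is then added and luminescence measured after 10 min at ambient temperature.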
Turning to `CC[C@H](C)C(=O)N[C@H]1CCCN1C(=O)/C=C/c1ccccc1`, the Potency result was “inactive”.

Consider `N#Cc1cccc(NC(=O)C2CCCN(C(=O)c3ccc(Cl)cc3)C2)c1` (stereo not drawn), for which the Potency entry is “inactive”. With `CCOc1cc(CN2CCN(C(=O)CC(C)C)CC2)ccc1OC`, the Potency entry was “inactive”.

Take `Cc1cc(C)nc(NC(=O)/C=C/c2ccc(Cl)cc2)n1`: the Potency entry is “inactive”. Regarding `COc1cc(SC)ccc1C(=O)NCCOc1ccccc1Cl`, the Potency was 3.16 µM (active).

With `Cn1c2cc(B(O)O)sc2c2cnn(Cc3ccccc3F)c(=O)c21`, the Potency entry is “inactive”. Next, `C/C(=N\O)C1(C)N(O)C(C)(C)C(c2ccc(Br)cc2)=[N+]1[O-]` (stereo not drawn): “inactive”. The entry for `CCC(=O)Nc1ccc(C(=O)Nc2cccc(OC)c2)cc1` is “inactive”; for `COC(=O)Cc1ccc(OCC(=O)NC2CCCC2)cc1` it is “inactive”. Consider `O=C(COC(=O)c1ccccn1)NNC(=O)c1ccc([N+](=O)[O-])cc1`, for which the Potency result was “inactive”. Turning to `O=C(NNC(=S)Nc1ccc(Br)cc1Cl)c1ccco1`, the Potency is 3.55 µM (active). As for `Cc1ccc(OCC(=O)Nc2nnc(-c3ccco3)s2)cc1`, the Potency result was “inactive”. For `CN(Cc1cnccn1)C(=O)c1cc(COc2cccc(C(F)(F)F)c2)on1`, the Potency result was “inactive”. The figure for `O=C(Nc1ccc(NC(=O)c2cccs2)cn1)c1ccco1` is 0.316 µM (active); for `COC(=O)c1ccc(-c2c(-c3ccccc3)ncc3cc(OC)c(OC)cc23)cc1` it is “inactive”. The entry for `O=C(O[C@@H]1[C@H](Cc2ccccc2)NS(=O)(=O)[C@H]2C[C@@H]3C=C[C@]12O3)c1ccccc1Br` is “inactive”. For `O=C(Nc1ccccc1)c1nnsc1S(=O)(=O)c1ccc(Cl)cc1`, the Potency entry was “inactive”.

For `O=C(CSc1nnc(N2CCOCC2)n1-c1cccc(F)c1)N1CCN(c2ccccn2)CC1`, the Potency entry was “inactive”. With `COc1ccc2oc(=O)c(C(=O)N3CCCC3)cc2c1`, the Potency entry was “inactive”.

Regarding `CCOc1ncccc1C(=O)OCC(=O)Nc1cccc(S(=O)(=O)N2CCCCCC2)c1`, the Potency result was “inactive”.

On to `O=C(Nc1cccc(NC(=O)c2cccc(F)c2)c1)c1ccccc1`, for which the Potency entry is “inactive”. Next, `CN(C(=O)CSc1nnc(-c2ccc3c(c2)OCO3)o1)C1CCS(=O)(=O)C1` (stereo not drawn): “inactive”; `COc1ccc2nc(SCc3ccccc3)nc(C)c2c1`: 3.16 µM (active). Turning to `CCN(CC)CCN1C(=O)C(=O)/C(=C(/O)c2cnn(-c3ccccc3)c2C)C1c1cccs1` (stereo not drawn), the Potency is 3.98 µM (active).

Turning to `CCC(=O)c1ccc(OCC(=O)Nc2ccc(N3CCCCC3)cc2)cc1`, the Potency entry was “inactive”.

As to `Cc1ccc(S(=O)(=O)N(C)C)cc1NC(=O)CN1c2cccc3cccc(c23)S1(=O)=O`, the Potency entry is “inactive”. As to `Cc1nnc(SCc2nc3ccccc3nc2C)s1`, the Potency result is “inactive”. Regarding `CCN1C(=O)C(=O)N(CC(=O)Nc2cc(C)ccc2C)C1=O`, the Potency result was “inactive”.
